# Screens: PubChem BioAssay, Broad Institute
# Sampled rows, rich in hits. Any-hit rate of the full collection: about 0.64%.
# PvdQ acylase: P. aeruginosa PvdQ acylase inhibition | purified PvdQ acylase, fluorescence plate reader | inhibition, % at 10 µM | hit rate 0.063% among 340,000; in the data active = inhibition above about 30%, passing the limit was not always enough; inconclusive = no clear call, values can overlap the other calls;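 also: 0% = vehicle neutral wells and 100% = reference inhibitor wells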
# ERp5 inh: blocks human ERp5 reductase activity on insulin; Q15084; AID 651711; hit rate 0.05% among 350,000; ERp5 insulin aggregation, absorbance 650 nm, 90 min; inhibition, % at 9.99 µM;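 active = mean replicate inhibition above about 25%, with every replicate also reaching it, limit read from the data, passing the limit was not always enough; inconclusive = only one of those two criteria met; inactive = neither criterion met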
# AI-2 QS mod: modulates the Vibrio harveyi AI-2 quorum sensing system; Vibrio harveyi JMH597 AI-2 luminescence/OD600 ratio, 9 h; stronger effect = lower value; strain lacks LuxN and CqsS sensors; 0 = neutral-control median; activity change, % at 7.5 µM; AID 2094; hit rate 0.4% among 300,000; in the data active = activity change below about -75%, passing the limit was not always enough; inconclusive = no clear call, values can overlap the other calls;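 also: luminescence divided by OD600 gain over 9 h not by final OD600 alone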
# Vif imaging: inhibitors of HIV Vif; hit rate 0.35% among 340,000; HEK293T cells, Vif self-association by quenched fluorescence, imaging, 24 h; inhibition, % at 7.49 µM; in the data active = inhibition above about 50%, passing the limit was not always enough; inconclusive = no clear call, values can overlap the other calls; inactive = below about 31%
# PDI inh: blocks human protein disulfide isomerase activity; P07237; hit rate 0.052% among 350,000; PDI insulin aggregation turbidity, A650, 90 min; inhibition, % at 10 µM;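 active = mean inhibition across replicates of 30% or more, whatever share of single replicates reach that level; inconclusive = mean inhibition below 30% while every single replicate reaches 30%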
# Target sequence (P07237 whole entry, looked up): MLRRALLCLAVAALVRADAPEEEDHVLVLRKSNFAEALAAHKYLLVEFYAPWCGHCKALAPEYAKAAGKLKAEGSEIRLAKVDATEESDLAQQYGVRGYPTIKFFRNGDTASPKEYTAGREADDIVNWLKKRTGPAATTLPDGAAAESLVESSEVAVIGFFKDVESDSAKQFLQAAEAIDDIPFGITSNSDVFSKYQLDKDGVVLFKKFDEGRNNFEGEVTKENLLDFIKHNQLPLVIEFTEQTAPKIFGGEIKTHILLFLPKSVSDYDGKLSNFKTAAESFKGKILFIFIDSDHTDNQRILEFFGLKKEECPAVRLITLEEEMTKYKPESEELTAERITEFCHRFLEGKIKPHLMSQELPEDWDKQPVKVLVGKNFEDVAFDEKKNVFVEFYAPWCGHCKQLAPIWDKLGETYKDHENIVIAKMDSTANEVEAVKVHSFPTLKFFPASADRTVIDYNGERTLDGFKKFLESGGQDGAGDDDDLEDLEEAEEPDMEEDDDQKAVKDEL
# JMH597 growth rt: retest Vibrio harveyi JMH597 growth inhibition. AID 2726. growth inhibition, % at 7.5 µM. hit rate 1% among 750. OD600 absorbance, 9 h; lacks LuxN and CqsS sensors. shares compounds with AI-2 QS mod;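 active = every replicate shows growth inhibition above 50%; inconclusive = at least half, but not all, replicates pass that cutoff; inactive = fewer than half of replicates pass it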
# BB721 lum counter: retest counter-screen: BB721 constitutive quorum sensing luminescence decrease; shares compounds with AI-2 QS mod; Vibrio harveyi BB721 luminescence, 9 h; inhibition, % at 7.5 µM; hit rate 95% among 750;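 active = inhibition above about 80% in every replicate, not just on average, limit read from the data; inconclusive = at least half of replicates past the limit, but not all; inactive = fewer than half of replicates past the limit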
# BB721 growth: retest Vibrio harveyi BB721 growth inhibition. shares compounds with AI-2 QS mod. OD600 absorbance, 9 h. growth inhibition, % at 7.5 µM. hit rate 3% among 750;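 active = every replicate shows growth inhibition above 50%; inconclusive = at least half but not all replicates above 50% inhibition; inactive = under half of replicates above 50% inhibition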
# JMH597 AI-2 mod: Vibrio harveyi AI-2 signaling luminescence modulation – JMH597 strain, confirmation | inhibition, % at 7.5 µM | shares compounds with AI-2 QS mod | Vibrio harveyi JMH597 AI-2 quorum sensing luminescence, 9 h; luxN and CqsS knockout, AI-2 only | hit rate 97% among 750 | AID 2736;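 active = every replicate shows more than 75% inhibition of signal versus neutral control wells; inconclusive = half to three quarters of replicates exceed 75% inhibition; inactive = fewer than half of replicates exceed 75% inhibition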
# * marks the source's active call; other numbers are inactive results; ? = inconclusive; · = not tested or not shown.
SMILES,PvdQ acylase,ERp5 inh,AI-2 QS mod,Vif imaging,PDI inh,JMH597 growth rt,BB721 lum counter,BB721 growth,JMH597 AI-2 mod
COc1ccc(C/C(N)=N/OC(=O)c2cccs2)cc1,-11.1,0.1,-84.3*,-1.0,2.8,39.0,96.6*,21.7,97.7*
O=[N+]([O-])c1ccc(NCCCNS(=O)(=O)c2ccccc2)cc1,-24.1,-0.1,?,-15.5,2.8,10.7,97.0*,6.5,96.6*
CC(C)=CCN1CCN(Cc2cnc(C)s2)CC1CCO (stereo not given),9.5,-1.7,2.6,-4.6,-3.0,·,·,·,·
COc1cccc(NC(=O)CCC(=O)Nc2cccc(OC)c2)c1,-5.9,·,24.9,-7.8,-12.1,·,·,·,·
C[C@@H]1CCCCO[C@@H](CN(C)S(=O)(=O)c2ccccc2)[C@@H](C)CN([C@@H](C)CO)C(=O)c2cc(NS(=O)(=O)c3cccs3)ccc2O1,·,2.6,·,·,·,·,·,·,·
COCC(=O)Nc1ccc2c(c1)[C@@H]1C[C@@H](CC(=O)NCC3CC3)O[C@H](CO)[C@@H]1O2,·,-1.8,·,·,·,·,·,·,·
O=C(Nc1cnn(Cc2ccc(F)cc2)c1)c1cnccn1,-11.1,·,-95.2*,·,-42.2,5.2,97.7*,2.2,98.4*
Cc1cccc(NC(=O)NNC(=O)c2ccc3ccccc3c2)c1,-18.3,0.8,2.4,1.7,-3.9,·,·,·,·
COc1ccc(CNC2CCCc3ccccc32)cc1OC (stereo not given),-12.1,-1.6,39.2,-10.5,2.9,·,·,·,·
COc1ccc(NC(=O)N(C)C[C@H]2Oc3ccc(NC(=O)Cn4cnnn4)cc3C(=O)N([C@H](C)CO)C[C@H]2C)cc1,·,-3.1,·,·,·,·,·,·,·
COc1ccc(CC(=O)Nc2ccc(S(=O)(=O)NC(C)C)cc2)cc1,-6.8,·,-53.2,-7.2,-8.7,·,·,·,·
COc1cccc(NC(=O)CN2C(=O)NC(c3ccccc3)(c3ccccc3)C2=O)c1,-14.0,2.0,-93.5*,16.4,-0.2,8.3,93.4*,10.0,96.6*
CC(=O)c1cccc(NC(=O)Cn2cc3c(n2)CCCC3)c1,-16.4,-0.5,-89.2*,-1.1,·,15.4,96.6*,7.2,98.0*
O=C(c1cc(-c2ccc(O)cc2)on1)N1CCCCCC1,-8.0,-0.3,-78.3*,2.6,2.0,3.4,93.1*,-5.2,96.3*
COc1ccc2c3c([nH]c2c1)[C@@H](CO)N(C(=O)CN(C)C)CC31CCN(Cc2cncnc2)CC1,·,6.3,·,·,·,·,·,·,·
COc1ccc(NC(=O)N[C@H]2C=C[C@H](CC(=O)NC3CCC3)O[C@H]2CO)cc1,·,17.2,·,·,·,·,·,·,·
O=c1oc2ccccc2cc1NCc1ccccc1O,-5.0,-2.3,-93.8*,-6.9,·,13.6,97.2*,14.6,98.1*
COc1cccc(NC(=O)CN2C(=O)NC3(CCCC3)C2=O)c1,-8.9,1.9,16.9,4.3,3.3,·,·,·,·
c1ccc(CSc2nnc(-c3ccncc3)o2)cc1,10.9,·,-87.8*,-17.8,-4.2,-16.4,94.8*,-26.2,96.2*
O=C(O)C[C@@H]1C[C@H]2c3cc(NC(=O)Nc4ccc(C(F)(F)F)cc4)ccc3O[C@H]2[C@H](CO)O1,·,-4.0,·,·,·,·,·,·,·
COc1ccc(NC(=O)CN2C(=O)NC(C)(c3ccccc3)C2=O)cc1Cl (stereo not given),-15.1,-8.8,-94.7*,6.7,3.7,24.4,95.7*,13.5,97.6*
CCc1nnc(NC(=O)CSc2ccc(-c3ccco3)nn2)s1,-4.7,2.4,-82.6*,-0.6,-3.4,14.6,94.2*,14.4,95.8*
NC(=O)Cn1nnc(-c2ccc(C(F)(F)F)cc2)n1,-19.8,·,17.0,4.8,0.7,·,·,·,·
COc1ccc(NC(=O)C2CCCN2C(=O)NC2CCCCC2)cc1OC (stereo not given),0.7,·,4.5,0.2,0.9,·,·,·,·
C[C@@H]1CN([C@H](C)CO)C(=O)c2cc(/C=C/c3ccccc3)cnc2O[C@@H]1CN(C)C(=O)c1ccc(F)cc1,·,0.8,·,·,·,·,·,·,·
Cc1cc(C(=O)NNC(=O)Nc2cccc(C(F)(F)F)c2)no1,-10.3,-7.0,-89.8*,-1.7,3.5,-7.2,97.6*,-13.7,98.0*
Cc1cc(=O)oc2cc(NC(=O)CN3C(=O)NC(C)(c4ccccc4)C3=O)ccc12 (stereo not given),-13.1,0.0,-83.9*,19.0,1.6,6.2,86.4*,-0.9,90.8*
